Bioassay records deposited in PubChem BioAssay by National Center for Advancing Translational Sciences (NCATS).
AMA1-RON2 inh: AMA1-RON2 (P. falciparum) interaction inhibition; Potency, µM (highest dose often 58.2 µM), for inactives: top-dose activity change, negative = inhibition, actives largely listed as inhibitors; 360,000 tested, 0.2% active; AID 720542; AlphaScreen AMA1-biotinylated RON2 peptide binding;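 further: potency means the concentration at half of the fitted maximal effect; 0% = vehicle wells and -100% = peptide control; nearly all actives have a fitted effect of over 45% in size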
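AMA1 (3D7) with his tag at 25 nM final met compounds first, then biotinylated RON2 peptide at 25 nM; detection used donor plus acceptor beads, 10 µg/mL apiece, read by AlphaScreen after 30 min at room temperature.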
Pf growth 48h: inhibits P. falciparum growth in the first generation, 48 h; Potency, µM (top dose mostly 28.7 µM), inactives show at the top dose activity change, negative = inhibition, hits mostly inhibitors; AID 504832; P. falciparum luciferase growth in erythrocytes, 48 h; 310,000 tested, 5.9% active; further: potency means the concentration at half of the fitted maximal effect; on the % scale 0 is the no-effect control and ±100 the full control effect
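Growth was read as firefly luciferase luminescence after a 48 h, 37 C, 5% CO2 exposure of compounds to reporter-bearing P. falciparum cultures (0.1% parasitemia, 2% hematocrit final) in Albumax-supplemented RPMI 1640.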
Cycloheximide cs: affects cycloheximide protein synthesis inhibition readout, counter-screen | cell reporter, cycloheximide protein synthesis inhibition counterscreen | max response, % | 300,000 tested, 12% active | AID 2314; in the data active means max response mostly above about 13%, no sharp cut-off; inactive means mostly below about 14%; further: read at 38.3 µM for the half of the compounds with a filed dose; 0% is about no effect
HCV inh: inhibitors of hepatitis C virus infection; Huh7.5.1 HCVcc-Cre infection, luciferase reporter, 44 h; Potency, µM (titrated, usually from 41.8 µM), without a hit: at the highest dose activity change, negative = inhibition, hits mostly inhibitors; 340,000 tested, 3.4% active; AID 651820; further: potency means the concentration at half of the fitted maximal effect; on the % scale 0 is the no-effect control and ±100 the full control effect
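HCVcc-Cre virus at an moi near 0.5 was added right after compound to cells cultured 4 h from seeding (1,000 cells/well). Luciferase activity was determined 44 h later, 15 min after substrate addition at RT.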
Shiga toxin inh: inhibitors of Shiga toxin in Vero cells; inhibition, % at 38.7 µM; 290,000 tested, 9.2% active; Vero cells, Shiga toxin protein synthesis inhibition reporter; in the data active means inhibition mostly above about 28%, no sharp cut-off; inactive means mostly below about 43%; further: 0% is about no effect
Pf growth 96h: P. falciparum growth inhibition at 96 hour, primary screen for plastid delayed-death inhibitors; 320,000 tested, 6.9% active; Potency, µM (titrated, usually from 28.7 µM), without a hit: top-dose activity change, negative = inhibition, hits mostly inhibitors; P. falciparum luciferase reporter growth, 96 h; further: potency means the concentration at half of the fitted maximal effect; on the % scale 0 is the no-effect control and ±100 the full control effect
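Cell-based qHTS: luciferase-tagged P. falciparum in erythrocytes (2% hematocrit, 0.05% parasitemia final) incubated with compounds for 96 hours, 37 C, 5% CO2; luciferase detection reagent then added and luminescence measured.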
An asterisk follows results filed as active; i = inactive; ? = inconclusive; . = no result given; [ ] = remark or other dose. In the library only some 21% were active in any assay of this set; here they are far more common. Unless noted, the call rests on the fitted dose curve; in most records, active means well fitted curve in the direction sought with a large enough effect; inconclusive means small, poorly fitted or top-dose-only effect, or another doubt; inactive means no such curve, though single readings can be large; an effect the other way counts as inactive or inconclusive.

SMILES	AMA1-RON2 inh	Pf growth 48h	Cycloheximide cs	HCV inh	Shiga toxin inh	Pf growth 96h
CCOC(=O)Cc1ccc(NC(=O)c2ccc(C(C)(C)C)cc2)cc1	-11%	4.1µM*	26	7.1µM*	35	.
Cc1ccc(C(=O)OCC(=O)NNC(=O)c2cccs2)c(O)c1	74%	-2%	.	34%	.	34%
CCOC(=O)Cn1nc(C)n(-c2ccccc2)c1=O	-10%	6%	-3	12%	-8	44%
O=C(CNCC1CCCO1)Nc1ccc(N2CCCCCC2)cc1 (stereo unspecified)	?	-9%	23*	-11%	43*	0.26µM*
Cn1c(O)c(N=NC(=O)c2ccccc2O)c2ccccc21	24%	-1%	37*	?	62*	-2%
O=C(Nc1ccc2c(c1)OCO2)C1CCCN1C(=O)Nc1cccc(F)c1 (stereo unspecified)	13%	?	15	17%	15	.
CCOC(=O)c1cnc2ccc(Cl)cc2c1NCCN(C)C	4%	?	26*	4%	35	4.7µM*
CC1=C(C(=O)N2CCCCCC2)CC(CC(=O)NCCCCc2ccccc2)C(=O)N1Cc1ccccc1 (stereo unspecified)	-1%	.	.	.	.	.
CCc1nnc(NC(=O)CSc2nc3c(cc2C#N)CCCC3)s1	4%	104%	35*	5%	58*	73%
NC(CO)(CO)COCc1ccccc1	7%	?	0	16%	-13	33%
O=C(O)/C=C/c1ccc([N+](=O)[O-])o1	-6%	-2%	-2	1%	-8	?
COc1ccc(-c2nc(CC(=O)O)cs2)cc1OC	.	17%	-1	-14%	-12	.
Cc1ccc(-c2cn3cccnc3n2)cc1NC(=O)c1cccs1	5%	19%	16	12%	11	-4%
Cc1cccc(Nc2nn3c(=O)c4ccccc4nc3s2)c1	-4%	87%	14	3%	55*	19%
CC(C)CC(=O)OCc1cn(-c2ccccc2)nn1	4%	62%	23*	16%	53*	47%
COC(=O)[C@]1(C)N[C@H](CN(C)C(=O)Nc2ccc(Cl)cc2)[C@@H]2C(=O)N(Cc3ccccc3)C(=O)[C@@H]21	-6%	.	.	17%	.	.
O=C(CSc1nnc(Nc2ccccc2)s1)NC1CC1	8%	16%	.	4%	.	?
COc1ccc(CN2C(=O)CN(S(C)(=O)=O)CC2(C)C(=O)NCc2ccccc2)cc1OC (stereo unspecified)	4%	.	.	.	.	.
Cc1ccc(/C=N/n2cnc3sc(C)c(C)c3c2=O)o1	-7%	i	26*	-7%	47	56%
COc1ccc(-c2noc(-c3cccnc3)n2)cc1OC	5%	186%	17*	-1%	52*	119%
CCS(=O)(=O)Nc1cccc(C2=NN(S(=O)(=O)c3ccc(C)cc3)C(c3cccs3)C2)c1 (stereo unspecified)	-26%	?	-1	-3%	6	0%
CC(Oc1ccc(Br)cc1)C(=O)NCCCN1CCCC1=O (stereo unspecified)	8%	.	.	11%	.	.
CCOc1cc(/C=C2\SC(=N)N(c3nonc3N)C2=O)ccc1OCCN1CCOCC1	-1%	1.3µM*	14*	15%	22	?
Cc1ccc(N2CC(C(=O)N3CCOCC3)CC2=O)cc1Cl (stereo unspecified)	13%	0%	-4	-14%	1	-1%
CCCCNc1ncnc2sc3c(c12)CCN(CCC)C3	0%	?	-2	?	-1	?
SMILES	AMA1-RON2 inh	Pf growth 48h	Cycloheximide cs	HCV inh	Shiga toxin inh	Pf growth 96h
O=C(Nc1ccccn1)c1ccco1	0%	103%	45*	8%	98	80%
COc1ccc(NC(=O)CCCCC(=O)Nc2ccc(OC)cc2)cc1	3%	12%	1	-11%	.	8%
COC(=O)c1c(NC(=O)C2CCCCC2C(=O)O)sc2c1CCCCC2 (stereo unspecified)	-18%	-5%	40*	3%	84*	-5%
CCOC(=O)c1cc(-c2ccccc2)n[nH]1	8%	139%	19*	13%	47*	227%
Cc1cc(C)c(NC(=O)CNC(=O)c2ccccc2OCc2c(C)noc2C)c(C)c1	-10%	19%	.	-11%	.	1%
C=CCN1C(=O)c2cccc3c(Br)ccc(c23)C1=O	-15%	4%	4	6%	6	42%
O=C(Nc1ccc(F)cc1)c1cc(S(=O)(=O)N2CCOCC2)cs1	-12%	28%	0	-28%	-5	12µM*
COc1cc(/C=C/C(=O)c2ccc(O)cc2)ccc1OCC#N	17%	13µM*	71*	?	85*	?
O=C(CCc1nc2ccccc2s1)Nc1cccnc1	-5%	6%	18	-14%	13	-4%
CCCN1CCN(CCCNC(=O)c2ccc3nc(N4CCCCC4)sc3c2)CC1	7%	3%	13*	?	19	?
C[C@H]1CN([C@@H](C)CO)C(=O)CCCn2cc(nn2)CO[C@@H]1CN(C)C(=O)Nc1ccccc1C(F)(F)F	3%	.	.	.	.	.
COCc1nc(-c2cc(Br)ccc2OC)no1	10%	10%	1	13µM*	-7	.
Fc1ccc(CSc2nnc3ccccn23)c(Cl)c1	-1%	55%	44*	25%	96*	39%
